The results in this text go back to ChEMBL document CHEMBL3988442, “University of Dundee, Small-Polar-MMV Screening Library” (2021).

Holding throughout (design): scale not given: direction of the effect not stated beside the values
Assay [1] deals with Protein translocase subunit SecA (Escherichia coli (strain K12)) (UniProt P10408). Nature of the assay: Assay to Identify E. coli SecA ATPase Inhibitors. Format: functional. The note with it: 30 µM.
The target of assay [2] is T1, Ubiquitin-activating enzyme e1, putative (Leishmania donovani (strain BPK282A1)) (UniProt E9BSI1).
T1 sequence (whole entry): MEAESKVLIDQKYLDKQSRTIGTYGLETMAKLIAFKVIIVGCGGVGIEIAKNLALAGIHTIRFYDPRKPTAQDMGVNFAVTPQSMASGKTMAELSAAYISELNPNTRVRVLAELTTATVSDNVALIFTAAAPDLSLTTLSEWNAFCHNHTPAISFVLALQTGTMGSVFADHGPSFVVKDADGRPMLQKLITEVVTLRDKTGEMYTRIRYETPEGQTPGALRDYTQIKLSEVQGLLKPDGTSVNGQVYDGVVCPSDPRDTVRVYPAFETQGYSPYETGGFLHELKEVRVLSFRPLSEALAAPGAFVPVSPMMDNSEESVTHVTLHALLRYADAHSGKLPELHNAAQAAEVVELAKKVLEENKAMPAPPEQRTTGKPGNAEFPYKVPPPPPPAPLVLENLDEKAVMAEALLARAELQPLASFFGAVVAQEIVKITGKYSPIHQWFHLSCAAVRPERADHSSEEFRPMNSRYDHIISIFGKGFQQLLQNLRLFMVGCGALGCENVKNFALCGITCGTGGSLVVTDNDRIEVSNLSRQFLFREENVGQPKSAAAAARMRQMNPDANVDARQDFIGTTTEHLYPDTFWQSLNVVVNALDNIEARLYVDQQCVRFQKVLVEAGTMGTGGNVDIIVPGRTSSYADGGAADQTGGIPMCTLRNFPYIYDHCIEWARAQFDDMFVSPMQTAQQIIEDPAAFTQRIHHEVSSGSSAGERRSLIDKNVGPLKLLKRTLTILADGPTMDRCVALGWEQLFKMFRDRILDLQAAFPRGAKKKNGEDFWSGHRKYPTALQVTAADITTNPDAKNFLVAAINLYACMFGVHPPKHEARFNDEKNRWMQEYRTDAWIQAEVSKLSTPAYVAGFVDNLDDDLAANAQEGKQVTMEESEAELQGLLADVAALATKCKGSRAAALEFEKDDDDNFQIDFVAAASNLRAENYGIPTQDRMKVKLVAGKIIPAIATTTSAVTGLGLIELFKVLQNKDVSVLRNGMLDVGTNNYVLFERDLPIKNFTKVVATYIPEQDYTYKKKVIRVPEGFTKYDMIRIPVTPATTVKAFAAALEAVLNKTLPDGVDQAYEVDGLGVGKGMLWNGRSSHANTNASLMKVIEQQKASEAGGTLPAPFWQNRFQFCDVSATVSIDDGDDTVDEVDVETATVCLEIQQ
Nature of the assay: Leishmania donovani Ubiquitin Activating Enzyme (LdE1). Particulars: 30 µM. Format: functional.

For assay [3], the target named is AMP-activated protein kinase, AMPK (Homo sapiens) (UniProt P54646+O43741+P54619+Q9UGJ0+Q9Y478+Q13131+Q9UGI9). Description: AMP-dependent Kinase enzyme assay. An in vitro enzyme assay that detects ADP turnover that is directly proportional to AMPK activity. This uses naive AMPK that is activated during the assay with MK-8722. Format: functional. The note with it: 30 µM.

In assay [4] the target is Sialic acid-binding Ig-like lectin 9 (Homo sapiens) (UniProt Q9Y336). Description: Hs-Siglec9 ALPHAscreen SOP 20170721. Particulars: 10 µM. A general note: In Alpha technology, singlet oxygen from a donor bead excites a nearby acceptor bead.
Sialic acid-binding Ig-like lectin 9 (Homo sapiens), sequence (Q9Y336 whole entry): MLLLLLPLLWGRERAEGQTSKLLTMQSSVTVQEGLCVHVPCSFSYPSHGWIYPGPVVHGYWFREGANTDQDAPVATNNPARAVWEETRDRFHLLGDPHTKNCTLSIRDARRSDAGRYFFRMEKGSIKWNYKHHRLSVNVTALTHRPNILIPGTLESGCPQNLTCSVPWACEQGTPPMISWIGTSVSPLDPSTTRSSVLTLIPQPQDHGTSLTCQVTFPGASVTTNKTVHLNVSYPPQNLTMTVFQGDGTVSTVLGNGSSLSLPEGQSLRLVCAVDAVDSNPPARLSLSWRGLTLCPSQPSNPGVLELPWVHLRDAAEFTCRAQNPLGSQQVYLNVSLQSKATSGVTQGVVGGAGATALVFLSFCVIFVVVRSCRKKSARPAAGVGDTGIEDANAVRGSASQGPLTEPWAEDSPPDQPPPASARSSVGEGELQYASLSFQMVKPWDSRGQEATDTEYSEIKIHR
The next assay concerns Trypanosoma cruzi. Description: Trypanosoma cruzi phosphomannomutase and mannose-1-phosphate guanylyltransferase assay. The note with it: 10 µM. Format: functional.
The target in assay [5] is T2, Arginase-2, mitochondrial (Homo sapiens) (UniProt P78540).
T2 sequence (whole entry): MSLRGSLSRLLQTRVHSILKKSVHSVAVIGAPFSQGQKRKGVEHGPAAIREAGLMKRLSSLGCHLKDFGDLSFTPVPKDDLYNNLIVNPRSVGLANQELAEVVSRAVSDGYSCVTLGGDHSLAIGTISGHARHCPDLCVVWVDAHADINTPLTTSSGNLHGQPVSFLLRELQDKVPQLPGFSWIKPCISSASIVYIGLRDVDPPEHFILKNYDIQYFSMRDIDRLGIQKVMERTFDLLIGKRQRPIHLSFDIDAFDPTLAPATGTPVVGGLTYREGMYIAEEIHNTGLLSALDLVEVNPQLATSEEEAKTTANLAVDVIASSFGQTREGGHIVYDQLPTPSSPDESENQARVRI
Nature of the assay: in vitro enzyme assay to detect the production of urea directly proportional to the activity of Arginase II. Also: in the data most compounds retested in dose-response had high values. The note with it: 33.3 µM. Format: functional.

Assay [6] addresses T3, Proteasome subunit beta (Trypanosoma cruzi) (UniProt O96673).
T3 sequence (whole entry): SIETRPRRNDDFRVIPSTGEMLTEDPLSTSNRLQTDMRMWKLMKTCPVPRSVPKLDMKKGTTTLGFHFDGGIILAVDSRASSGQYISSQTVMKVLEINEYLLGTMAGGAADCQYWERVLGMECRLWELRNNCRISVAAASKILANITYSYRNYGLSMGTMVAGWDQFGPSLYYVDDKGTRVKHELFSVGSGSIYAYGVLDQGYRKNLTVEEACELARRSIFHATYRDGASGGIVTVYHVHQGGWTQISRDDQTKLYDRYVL
Description: Trypanosoma cruzi proteasome chymotrypsin-like activity (TcProtChymo) assay. Also: in the data most compounds retested in dose-response had high values. Format: functional. Particulars: 9.37 µM.

Another assay is filed under the species Homo sapiens. Description: To identify inhibition of the IFN signalling (Jak-Stat) pathway via expression of an eGFP reporter gene under the control of an IFN-stimulated response element (ISRE) containing MxA promoter. In kind it is functional. The note with it: 30 µM. For orientation: In a reporter assay the amount or activity of a reporter protein is the signal.

Assay [7] concerns the target T4, Tyrosyl-tRNA synthetase, putative (Trypanosoma cruzi (strain CL Brener)) (UniProt Q4DSP6).
T4 sequence (whole entry): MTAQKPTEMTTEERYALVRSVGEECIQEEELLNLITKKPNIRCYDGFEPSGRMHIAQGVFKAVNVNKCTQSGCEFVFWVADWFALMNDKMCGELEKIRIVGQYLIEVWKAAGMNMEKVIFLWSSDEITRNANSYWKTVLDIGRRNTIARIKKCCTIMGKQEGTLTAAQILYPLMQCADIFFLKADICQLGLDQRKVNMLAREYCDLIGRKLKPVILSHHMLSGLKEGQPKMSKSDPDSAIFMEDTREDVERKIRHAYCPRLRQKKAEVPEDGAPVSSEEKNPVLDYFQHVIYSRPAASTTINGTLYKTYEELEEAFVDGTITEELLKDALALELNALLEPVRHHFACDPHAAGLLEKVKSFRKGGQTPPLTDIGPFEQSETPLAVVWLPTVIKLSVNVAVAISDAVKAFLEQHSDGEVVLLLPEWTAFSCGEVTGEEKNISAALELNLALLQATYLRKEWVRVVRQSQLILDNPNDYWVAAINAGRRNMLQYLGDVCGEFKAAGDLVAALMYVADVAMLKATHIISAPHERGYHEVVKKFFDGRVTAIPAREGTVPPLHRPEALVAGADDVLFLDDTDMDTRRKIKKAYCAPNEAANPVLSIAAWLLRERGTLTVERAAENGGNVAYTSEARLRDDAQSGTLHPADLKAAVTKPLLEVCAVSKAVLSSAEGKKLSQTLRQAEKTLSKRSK
Description: Trypanosoma cruzi tyrosyl tRNA synthetase (TcYRS) _High Tyrosine SOP. Also: in the data most compounds retested in dose-response had high values. In kind it is functional. The note with it: 30 µM.

Assay [8] concerns the target T4, Tyrosyl-tRNA synthetase, putative (Trypanosoma cruzi (strain CL Brener)). Nature of the assay: Trypanosoma cruzi tyrosyl tRNA synthetase (TcYRS) SOP. Particulars: 30 µM. In kind it is functional.
Assay [9] addresses Chromo domain-containing protein 1 (Saccharomyces cerevisiae (strain ATCC 204508 / S288c) (Baker's yeast)) (UniProt P32657). Description: ScCHD-1 Enzyme Inhibition Assay. Also: in the data most compounds retested in dose-response had high values. Particulars: 30 µM. In kind it is functional.

For some assays here: Measured potencies and affinities stand elsewhere.

Chromo domain-containing protein 1 (Saccharomyces cerevisiae (strain ATCC 204508 / S288c) (Baker's yeast)), sequence (P32657 whole entry, the tested form may be a part): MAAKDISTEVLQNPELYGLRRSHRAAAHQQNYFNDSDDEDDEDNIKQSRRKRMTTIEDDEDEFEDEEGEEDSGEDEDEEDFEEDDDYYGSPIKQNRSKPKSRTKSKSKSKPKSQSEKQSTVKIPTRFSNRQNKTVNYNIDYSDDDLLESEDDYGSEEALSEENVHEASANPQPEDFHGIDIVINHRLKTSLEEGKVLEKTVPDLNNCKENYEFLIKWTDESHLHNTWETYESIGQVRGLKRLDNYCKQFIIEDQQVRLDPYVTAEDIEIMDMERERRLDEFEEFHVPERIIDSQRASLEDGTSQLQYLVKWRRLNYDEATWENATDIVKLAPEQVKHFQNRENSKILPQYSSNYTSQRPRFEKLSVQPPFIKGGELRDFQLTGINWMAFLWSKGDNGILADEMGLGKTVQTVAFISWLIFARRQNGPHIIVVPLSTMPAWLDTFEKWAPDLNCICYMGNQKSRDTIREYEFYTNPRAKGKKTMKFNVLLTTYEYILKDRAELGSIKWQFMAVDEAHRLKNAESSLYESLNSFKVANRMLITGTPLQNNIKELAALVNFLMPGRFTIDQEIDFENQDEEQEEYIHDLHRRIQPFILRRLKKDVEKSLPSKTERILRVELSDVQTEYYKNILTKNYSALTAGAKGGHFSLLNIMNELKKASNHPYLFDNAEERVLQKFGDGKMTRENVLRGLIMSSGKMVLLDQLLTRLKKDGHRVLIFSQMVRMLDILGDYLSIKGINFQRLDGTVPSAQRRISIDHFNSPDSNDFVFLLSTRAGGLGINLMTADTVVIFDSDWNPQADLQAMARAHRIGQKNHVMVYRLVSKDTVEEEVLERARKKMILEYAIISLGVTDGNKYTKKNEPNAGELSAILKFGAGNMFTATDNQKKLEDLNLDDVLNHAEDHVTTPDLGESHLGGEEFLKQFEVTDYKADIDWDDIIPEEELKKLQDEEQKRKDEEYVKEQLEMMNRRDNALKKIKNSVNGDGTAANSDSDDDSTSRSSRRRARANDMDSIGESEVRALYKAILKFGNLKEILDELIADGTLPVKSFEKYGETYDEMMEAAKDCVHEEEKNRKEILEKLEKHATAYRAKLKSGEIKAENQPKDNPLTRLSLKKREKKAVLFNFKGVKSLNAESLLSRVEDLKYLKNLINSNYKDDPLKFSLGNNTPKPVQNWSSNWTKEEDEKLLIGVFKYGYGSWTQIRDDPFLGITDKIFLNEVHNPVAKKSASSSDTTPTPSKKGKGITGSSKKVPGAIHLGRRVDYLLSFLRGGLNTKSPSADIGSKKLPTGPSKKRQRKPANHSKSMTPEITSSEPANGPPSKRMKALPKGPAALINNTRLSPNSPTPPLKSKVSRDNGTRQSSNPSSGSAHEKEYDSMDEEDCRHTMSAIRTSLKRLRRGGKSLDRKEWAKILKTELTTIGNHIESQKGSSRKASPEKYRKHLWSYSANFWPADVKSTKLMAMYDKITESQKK
Protein translocase subunit SecA (Escherichia coli (strain K12)), sequence (P10408 whole entry): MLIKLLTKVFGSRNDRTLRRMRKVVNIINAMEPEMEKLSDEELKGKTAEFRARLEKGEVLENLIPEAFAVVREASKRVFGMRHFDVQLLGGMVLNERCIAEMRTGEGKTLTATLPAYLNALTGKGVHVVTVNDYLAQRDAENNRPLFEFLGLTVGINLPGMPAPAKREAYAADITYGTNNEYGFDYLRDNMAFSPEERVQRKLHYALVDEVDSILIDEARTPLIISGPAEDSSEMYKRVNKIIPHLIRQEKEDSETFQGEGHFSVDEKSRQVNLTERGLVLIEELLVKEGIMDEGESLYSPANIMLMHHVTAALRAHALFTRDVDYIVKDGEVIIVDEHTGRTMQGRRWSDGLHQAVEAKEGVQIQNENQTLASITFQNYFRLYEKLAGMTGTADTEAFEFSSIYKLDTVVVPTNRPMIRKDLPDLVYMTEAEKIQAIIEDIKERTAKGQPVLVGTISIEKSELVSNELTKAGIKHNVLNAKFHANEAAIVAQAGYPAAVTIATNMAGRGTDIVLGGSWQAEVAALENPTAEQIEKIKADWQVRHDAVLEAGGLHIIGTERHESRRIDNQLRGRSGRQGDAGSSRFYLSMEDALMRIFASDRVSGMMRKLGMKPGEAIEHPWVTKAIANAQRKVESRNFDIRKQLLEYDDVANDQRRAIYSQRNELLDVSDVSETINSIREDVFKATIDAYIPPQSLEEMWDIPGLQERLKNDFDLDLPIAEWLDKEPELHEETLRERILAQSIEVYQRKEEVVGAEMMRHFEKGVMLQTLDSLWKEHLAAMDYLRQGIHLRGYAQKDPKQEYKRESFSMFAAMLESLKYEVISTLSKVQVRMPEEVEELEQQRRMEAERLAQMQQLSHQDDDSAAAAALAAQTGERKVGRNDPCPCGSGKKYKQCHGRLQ

On to `CCC(=O)N1CCCC1c1nccnc1Nc1ncccn1` (stereo not given), for which the Percent Effect in [1] is 0.559%; in [2], -6.76%; in assay [3], 18.4%; in assay [4], 0.16%; with Trypanosoma cruzi, -2.57%; in [5], -0.232%. Also, the Percent Effect was -6.24% in assay [6]; -9.16% in the assay filed under Homo sapiens; 1.07% in assay [7]; -3.9% in assay [8]; -6.85% in [9].
For the compound `CCc1noc(C(C)N2CCC(NC(=O)c3ccc(C)s3)CC2)n1` (stereo not given), the Percent Effect in [1] was -3.18%; in assay [2], 7.79%; in [3] it was 2.15%; in assay [4], 19.9%; in the assay with Trypanosoma cruzi it was 2.65%; in assay [5], 2.76%. The Percent Effect in assay [6] was 12.3%; in the assay filed under Homo sapiens it was 17.6%; in assay [7] it was 4.3%; in assay [8], 11.1%; in [9] it was -0.98%.
For `CCS(=O)(=O)N1CCOC2(CCCN(c3ccc(C)nn3)C2)C1` (stereo not given), the Percent Effect is -0.413% in [1]; 2.67% in assay [2]; 3.56% in assay [3]; 2.28% in assay [4]; -1.35% in the assay on Trypanosoma cruzi; -48.9% in assay [5]. Besides, the Percent Effect in assay [6] was 6.67%; in the assay listed under Homo sapiens it was -5.88%; in [7], -1.04%; in assay [8] it was -2.5%; in [9] it was 0.0361%.
With `Cc1cccc(-c2nc(CN3CCc4c(ncn4C)C3)no2)c1`, the Percent Effect in assay [1] was -6.97%; in [2] it was 2.6%; in [3] it was -1.39%; in [4], -3.74%; in the assay with Trypanosoma cruzi, -7.12%; in assay [5] it was 0.356%. In addition, the Percent Effect was 2.7% in assay [6]; 21.7% in the assay filed under Homo sapiens; -0.971% in [7]; -2.44% in assay [8]; -2.23% in assay [9].
For `COc1ccccc1C(=O)N(C)Cc1ncc(C)c(OC)c1C`, the Percent Effect is -0.917% in assay [1]; -2.6% in assay [2]; 2.31% in assay [3]; 10.5% in assay [4]; -1.86% in the assay on Trypanosoma cruzi; 0.21% in assay [5]. Moreover, the Percent Effect in [6] is 3.8%; in the assay filed under Homo sapiens it was 5.2%; in assay [7], -0.952%; in [8] it was -2.35%; in [9], -15.8%.
In the case of `COc1ccc(OCc2nc(C(=O)N3CC[C@H](O)[C@@H](O)C3)co2)cc1`, the Percent Effect in assay [1] was -5.04%; in assay [2], 2.7%; in assay [3] it was -0.405%; in [4], 4.91%; in the assay with Trypanosoma cruzi, -3.09%; in assay [5] it was -0.476%. In addition, the Percent Effect is 12.8% in assay [6]; -0.834% in the assay filed under Homo sapiens; 6.88% in assay [7]; 12.2% in assay [8]; -4.44% in assay [9].
Turning to `CCn1ccc(C(=O)NCCCN2CCOCC2)n1`, the Percent Effect in assay [1] is -1.56%; in assay [2], 5.2%; in [3], -2.13%; in [4], 4.7%; in the assay on Trypanosoma cruzi, -0.492%; in assay [5] it was -2.76%. Also, the Percent Effect was 22% in [6]; 4.11% in the assay listed under Homo sapiens; 7.53% in assay [7]; 13.6% in assay [8]; 0.597% in assay [9].
Regarding `CCCC(NC(=O)c1cc(C)ccc1C)c1nnn[nH]1` (stereo not given), the Percent Effect in assay [1] is -4.53%; in [2], 13.3%; in [3], -5.34%; in [4] it was 20.1%; in the assay on Trypanosoma cruzi, 7.89%; in [5], 20.8%. Besides, the Percent Effect in [6] is 11.7%; in the assay listed under Homo sapiens, 12.3%; in assay [7] it was 6.01%; in [8], 13.6%; in assay [9], -1.49%.
For `CCCS(=O)(=O)N1CCC2(CN(c3ccsc3)C(=O)CN2C)C1` (stereo not given), the Percent Effect was -3.95% in assay [1]; 8.11% in [2]; -1% in [3]; -0.171% in [4]; 2.34% in the assay with Trypanosoma cruzi; 5.83% in [5]. Further, the Percent Effect in [6] was 10.6%; in the assay filed under Homo sapiens, -4.15%; in [7], 9.9%; in [8], 6.1%; in assay [9] it was -1.58%.
With `CCS(=O)(=O)N1CCC(c2nnc(CN3CCOCC3)n2C)CC1`, the Percent Effect in assay [1] is -3.22%; in assay [2], 18.7%; in assay [3] it was -2.94%; in [4], 20%; in the assay on Trypanosoma cruzi it was 3.8%; in assay [5], 5.73%. Moreover, the Percent Effect was 14.5% in assay [6]; 3.52% in the assay listed under Homo sapiens; 9.29% in [7]; 21% in assay [8]; -5.76% in [9].
